Screening data: PubChem, Corson Lab, School of Medicine, Indiana University
The sample as a whole holds a higher share of hits than the screen did.
FECH inh: blocks human mitochondrial ferrochelatase activity | calls only at 10 µM (by protocol) | P22830 | purified FECH, Ni-mesoporphyrin absorbance 550 nm | 20,000 tested, 3.3% active;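 active = enzyme reaction rate more than 3 SD below the solvent-only control wells on the same plate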;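 note: lower slope than DMSO wells means FECH inhibition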
Target sequence (P22830 whole entry, looked up): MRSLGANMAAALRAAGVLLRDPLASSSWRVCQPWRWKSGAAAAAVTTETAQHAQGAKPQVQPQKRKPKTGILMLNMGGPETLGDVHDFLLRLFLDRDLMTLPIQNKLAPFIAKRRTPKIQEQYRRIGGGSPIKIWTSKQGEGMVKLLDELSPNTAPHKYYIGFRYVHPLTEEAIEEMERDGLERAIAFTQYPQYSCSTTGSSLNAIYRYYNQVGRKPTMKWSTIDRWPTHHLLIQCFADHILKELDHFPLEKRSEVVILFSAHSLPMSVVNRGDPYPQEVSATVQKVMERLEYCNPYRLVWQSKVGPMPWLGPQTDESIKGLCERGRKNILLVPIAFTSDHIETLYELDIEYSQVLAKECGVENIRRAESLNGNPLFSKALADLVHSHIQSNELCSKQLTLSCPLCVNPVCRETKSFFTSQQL
* hit, by the source's call; i = inactive; + = active, no number.

SMILES	FECH inh
CCN(C(=O)CSCc1nc(-c2ccc(C)cc2)no1)c1cccc(C)c1	i
CCN1CCN(c2c(Cl)cccc2NC(=O)C2=NNC(=O)CC2)CC1	i
CCCc1cc(=O)n2[nH]c(CNc3cc(Cl)ccc3C)nc2n1	+
Cc1cc(N(C)Cc2ncccc2C)nc(-c2ccccc2)n1	i
Cc1cc(Sc2ccc(NC(=O)Nc3ccc(F)cc3)cc2)n2nc(C)nc2n1	i
Cc1ccc(NC(=O)CCNC(=O)c2onc3ccccc23)c(F)c1	i
COc1ccc(CN2CCCN(CC(=O)Nc3ccccc3F)S2(=O)=O)cc1	i
CCOC(=O)CCc1c(C)nc2nc(CNc3ccc(Cl)cc3)[nH]n2c1=O	+
CCC(=O)Nc1ccccc1-c1nnc(SCC(=O)Nc2cc(C)cc(C)c2)[nH]c1=O	+
O=C(CN1CCN(Cc2ccc(F)cc2Cl)S1(=O)=O)Nc1cccc(F)c1	i
CCCC(=O)Nc1cc(C)nn1-c1ncnc2c1cnn2-c1cccc(Cl)c1	i
Cc1ccccc1CN1CCN(Cc2ccccc2C)S1(=O)=O	+
COc1nccnc1N1CCC(CO)(CCc2ccccc2)CC1	i
OCc1cc(N2CCN(Cc3cc(Cl)ccc3O)CC2)ccn1	i
Cc1cccc(CN2CCN(CC(=O)Nc3ccc(F)cc3)S2(=O)=O)c1	+
Cc1ccc(-c2nc3cccnc3n2CCNS(=O)(=O)c2ccc(C)cc2)cc1	i
Cc1nc2nc(-c3ccccc3)nn2c(Sc2ccc(N)cc2)c1C	i
COc1ccc(CNc2nc3nc(CNc4cccc(C)c4C)cc(=O)n3[nH]2)cc1	i
CCN(CCc1nc2ccc(C)cc2[nH]1)C(=O)c1cn[nH]n1	i
COc1ccccc1N(Cc1nc2nc(C)cc(C)n2n1)C(=O)c1ccco1	i
CCOC(=O)CCc1c(C)nc2nc(CNc3ccccc3OCC)[nH]n2c1=O	i
Cc1ccc(CN2CCN(CC(=O)Nc3ccc(C)c(C)c3)S2(=O)=O)cc1	i
CCOc1ccccc1NCc1nc2nc(C)c(Cc3ccc(Cl)cc3)c(=O)n2[nH]1	+
O=C1CN(Cc2cccc(C(F)(F)F)c2)S(=O)(=O)c2ccccc2N1Cc1ccccc1	i
CN1CCNC(=O)C12CCN(C(=O)c1ccc(-c3ccccc3)[nH]1)CC2	i
SMILES	FECH inh
COc1ccc(-c2ncc3c(=O)n(Cc4cccc(C)c4)c(=O)n(C)c3n2)cc1	i
CCN(CC)CCCNC(=O)CC1CCN(S(=O)(=O)c2ccccc2)CC1	i
Cc1ccc(C)c(NC(=O)CN2CCN(Cc3ccccc3C)S2(=O)=O)c1	i
CC1CCN(C(=O)CN2C(=O)C3CCCCN3c3ccc(C(=O)N(C)C)cc32)CC1 (stereo not given)	i
Cc1cccc(-c2c(-c3ccccc3)ncn2CCN2CCOC2=O)c1C	i
O=c1ccc(-c2ccc(Cl)c(S(=O)(=O)Nc3ccc(Oc4ccccc4)cc3)c2)n[nH]1	i
CCOC(=O)c1[nH]c2ccccc2c1CN1CCN(c2ncc(F)cn2)CC1	+
CC(=O)N[C@H]1CCN(CC(=O)Nc2ccc(Cl)c(C)c2)C1	i
Cc1ccc(N(Cc2nc3nc(C)cc(C)n3n2)S(=O)(=O)c2ccc(C)cc2)cc1	i
CC(C)(C)c1ccc(C(=O)NCCn2c(CCc3ccccc3)nc3cccnc32)cc1	i
C=C(C)COc1cccc(C(=O)N(CCO)C2(C)CCS(=O)(=O)C2)c1 (stereo not given)	i
Cc1ccn2c(=O)cc(COc3cccc(NC(=O)c4cccs4)c3)nc2c1	i
Cn1c(CCc2cccc(NC(=O)C3CCN(S(=O)(=O)N4CCCC4)CC3)c2)nc2ccccc21	+
CCc1cc(CN(C)C(=O)CN2C(=O)c3ccccc3C2=O)on1	+
CC(C)c1cc(C2CCN(Cc3cccnc3N)CC2)[nH]n1	i
Cc1ccc(CN2CCCN(Cc3c(F)cccc3Cl)S2(=O)=O)cc1	+
CCc1ccc2c(c1)-c1ccccc1S(=O)(=O)N2CC(=O)NCCc1ccc(OC)c(OC)c1	i
O=C(NCc1csc2c1CCCC2)c1cccc(-n2cnnc2)n1	i
Cc1ccccc1-c1nc2nc(CNc3c(C)cccc3C)cc(=O)n2[nH]1	i
COc1cccc(C(=O)N(Cc2nc3nc(C)cc(C)n3n2)c2ccc(Cl)cc2)c1	i
Cc1ccc(NC(=O)C(C)C)c(C(=O)NC2CCN(Cc3cccnc3)CC2)c1	i
CC(C)c1noc(C2CCN(CCC(=O)Nc3cc(F)ccc3F)CC2)n1	i
O=C(Cn1ccnc1)N1CCOc2c(O)cc(-c3cccc(Cl)c3)cc2C1	i
CC(=O)Nc1nc2n(n1)C(c1c(F)cccc1Cl)C=C(c1ccccc1)N2 (stereo not given)	+
NS(=O)(=O)c1ccc(CCNC(=O)CCn2cnc3c([nH]c4ccccc43)c2=O)cc1	+
SMILES	FECH inh
Cc1ccc(C2=CC(c3c(F)cccc3Cl)n3nc(NC(=O)c4ccc(Cl)cc4)nc3N2)cc1 (stereo not given)	i
CC1CCCCC1NC(=O)C1CCN(c2ncnc3c2nc2n3CCCCC2)CC1 (stereo not given)	i
CCn1cc(CN(C(=O)c2nccc3ccccc23)C(C)C)cn1	i
CCc1cc(Sc2ccc(NC(=O)c3cc(OC)c(OC)c(OC)c3)cc2)n2ncnc2n1	i
COC(=O)[C@@H](NCc1cn[nH]c1-c1ccc(F)cc1)c1ccccc1	i
COC(=O)c1cc(NC(=O)CN2c3ccc(F)cc3-c3ccccc3S2(=O)=O)cc(C(=O)OC)c1	+
CC(C)c1cc(C(=O)NCCc2nnc3n2CCNCC3)on1	i
Cc1cc(C)n(CCNC(=O)c2cccc3ccnn23)c(=O)n1	i
CCn1c(=O)n(CCOc2ccc(F)cc2)c(=O)c2cnc(-c3ccc(OC)cc3)nc21	i
CCOc1ccccc1NCc1cc(=O)n2[nH]c(-c3ccc(C(C)(C)C)cc3)nc2n1	i
CN(C)C(=O)c1ccc(-c2ccc(COCCN)cc2)cc1	+
